# Rows were chosen to be rich in hits. Some 0.5% of all compounds tested hit in one or more screens of this group.
# Cardiac RTF inh: cardiac RTF calcium desensitization; IANBD-labeled cardiac RTF, Ca2+ fluorescence; inhibition, % at 7.15 µM; hit rate 0.12% among 340,000; AID 493244;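 active = inhibition above the mean inhibition of all tested compounds plus 3 SD, cut at about 17% in these data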;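 note: assay run at fixed EC70 calcium of 1.6 mM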
# Keap1 Nrf2 FP: inhibitors of human Keap1-Nrf2 protein-protein interaction; Q14145; hit rate 0.15% among 340,000; Keap1 Kelch-Nrf2 peptide fluorescence polarization, 1536-well; inhibition, % at 9.4 µM; AID 504523; in the data active = inhibition above about 12%;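 note: human Keap1 Kelch domain with fluorescein labeled Nrf2 9mer peptide probe; higher means more block of Keap1 binding to Nrf2 peptide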
# Target sequence (Q14145 whole entry, looked up, the tested form may be a part): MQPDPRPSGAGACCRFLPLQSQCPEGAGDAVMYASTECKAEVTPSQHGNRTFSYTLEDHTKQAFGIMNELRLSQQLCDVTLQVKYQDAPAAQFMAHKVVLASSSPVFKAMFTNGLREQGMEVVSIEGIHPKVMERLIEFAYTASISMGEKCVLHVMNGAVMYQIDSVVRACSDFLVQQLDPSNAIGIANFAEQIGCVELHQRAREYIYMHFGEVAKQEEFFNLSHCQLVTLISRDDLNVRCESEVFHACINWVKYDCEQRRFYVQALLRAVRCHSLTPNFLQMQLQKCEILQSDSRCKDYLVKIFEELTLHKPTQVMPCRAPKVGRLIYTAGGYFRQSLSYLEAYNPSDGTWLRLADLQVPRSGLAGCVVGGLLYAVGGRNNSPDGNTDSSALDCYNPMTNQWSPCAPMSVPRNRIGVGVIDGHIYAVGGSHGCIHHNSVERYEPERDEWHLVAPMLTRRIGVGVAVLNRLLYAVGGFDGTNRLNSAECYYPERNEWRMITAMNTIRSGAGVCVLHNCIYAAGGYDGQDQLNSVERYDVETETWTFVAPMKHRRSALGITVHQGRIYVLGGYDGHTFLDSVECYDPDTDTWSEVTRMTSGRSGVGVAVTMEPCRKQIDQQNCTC
# C-LANA FP: KSHV C-LANA DNA binding inhibition; MBP-C-LANA/FAM-LBS DNA binding, fluorescence polarization; inhibition, % at 9 µM; hit rate 0.078% among 340,000; AID 504423;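 active = highest replicate inhibition at or above 60% at 9 µM, even if other replicates fall short; inactive = all replicates below 60% inhibition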
# RTF Ca sens act: increases calcium sensitivity of human cardiac regulated thin filaments. IANBD-labeled TnC RTF fluorescence at EC20 calcium; 0% EC20 calcium, 100% full calcium. activation, % at 7.2 µM. hit rate 0.24% among 340,000. AID 493008;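 active = activation above the mean over all tested compounds plus 3 SD, cut at about 30% in these data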;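 note: rise in fluorescence read as greater calcium sensitivity of cardiac thin filaments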
# Numbers stand for hits; - = inactive; . = no result shown; + = active, no number.
SMILES,Cardiac RTF inh,Keap1 Nrf2 FP,C-LANA FP,RTF Ca sens act
COc1cc(/C=C2/SC(=S)N(CC(=O)O)C2=O)ccc1OC(=O)c1ccco1,-,-,-,-
O=C(Nc1cccc(C(=O)N2CCOCC2)c1)C1CCCC1,-,-,-,-
CCOC(=O)N1C2=NC(C(=O)OC)=C(C(=O)OC)[C@@H]3N(C)c4ccc(OC)cc4[C@]23C[C@H]1C(=O)OC,-,-,-,-
O=[N+]([O-])c1ccc(-[n+]2ccc3ccccc3c2)c([N+](=O)[O-])c1,-,-,-,-
CCN(CC)c1ccc2cc(-c3nc4ccccc4n3C)c(=O)oc2c1,-,-,-,102
CN(C)c1ccc(/C=C/C(=O)c2ccc3c(c2)OCO3)cc1,-,-,-,92
O=C1S/C(=C/c2ccc(N3CCOCC3)o2)C(=O)N1Cc1ccc(F)cc1,-,-,-,72
O=S(=O)(Nc1cccc(S(=O)(=O)N2CCCCCC2)c1)c1ccc(F)cc1F,-,-,-,-
CCCSc1nnc2c(n1)OC(c1cccn1C)N(C(C)=O)c1ccccc1-2 (stereo unspecified),-,-,-,-
CN(C)c1ccc(/C=C(/C#N)C(=O)NCc2ccccc2)o1,-,-,-,69
COc1cc(CCC(=O)Nc2ccc(Cl)c(C(F)(F)F)c2)cc(OC)c1OC,-,-,-,-
Cc1ccnc(SCC(=O)c2cc3ccccc3o2)n1,-,-,74,-
COc1ccc(C(=O)c2sc3nc(C)cc(-c4cccs4)c3c2N)cc1,-,-,-,68
CC(C)CN(C(=O)COC(=O)c1ccccc1NCc1ccco1)c1c(N)n(Cc2ccccc2)c(=O)[nH]c1=O,-,-,-,-
CCCCCn1nc(-c2ccccc2)c2nc3ccccc3nc21,-,-,94,-
COc1cc(OC)cc(C(=O)Nc2nc(CC(=O)NC(C)c3ccccc3)cs2)c1 (stereo unspecified),-,-,-,-
O=c1[nH][nH]c2c(N=Cc3ccccc3O)ccc(F)c12,34,-,87,-
Cc1ccc(C)c(N2CCN(C(=O)c3ccc4nsnc4c3)CC2)c1,-,-,-,-
C#CCN1C(=O)S/C(=C\c2ccc(-c3ccc(C(=O)O)cc3C)o2)C1=O,-,-,-,-
CC[n+]1c(/C=C2\Sc3ccccc3N2C)ccc2cccc(C)c21,-,-,-,46
COC(=O)C1=C(C)NC(=O)NC1c1ccc(N2CCC(c3ccccc3)=N2)cc1 (stereo unspecified),-,-,-,-
CCN(CC)c1ccc(/C=C2\C(=O)c3ccc(C(=O)O)cc3C2=O)cc1,-,-,-,74
COc1ccc(C(=O)c2sc3nc(C)cc(-c4cccs4)c3c2N)cc1OC,-,-,-,44
Cc1ccc2c(c1)CCCN2CC(=O)N(C)c1c(N)n(Cc2ccccc2)c(=O)[nH]c1=O,-,-,-,38
C[C@H]1CN[C@H](CCO)/C1=C\c1ccccc1,-,-,-,-
SMILES,Cardiac RTF inh,Keap1 Nrf2 FP,C-LANA FP,RTF Ca sens act
CCN(CC(=O)Nc1cc(Cl)ccc1C)C(=O)CCS(=O)(=O)c1ccc(C)cc1,-,-,-,-
CC(=O)N1C(=O)C(=C2C=C(C)OC(C)=C2)c2ccccc21,-,-,-,66
COC(=O)C1CCN(C(=O)c2cc(OC)c(OC)c(OC)c2)CC1,-,-,-,-
Cc1ccc(N2CCN(C(=O)c3cc(-c4ccc(F)cc4)[nH]c3C)CC2C)cc1 (stereo unspecified),-,-,-,-
O=C(N=Nc1c(O)[nH]c2ccccc12)Nc1ccccc1,-,-,-,-
CCN(C(=O)CN1CCCc2cc(C)ccc21)c1c(N)n(Cc2ccccc2)c(=O)[nH]c1=O,-,-,-,-
Clc1ccccc1N=Nc1ccccn1,-,14,-,-
CCN(CC)c1ccc2cc(-c3nc4ccccc4[nH]3)c(=O)oc2c1,-,-,-,+
COc1ccc(N2C(=O)c3cccc4c(N(C)CCO)ccc(c34)C2=O)cc1,-,-,-,48
COc1ccc(C(=O)Nc2ccccc2N2CCCC2)cc1S(=O)(=O)N1CCOCC1,-,-,-,-
C=C(C)c1nc(Oc2ccccc2)nc(Oc2ccccc2)n1,-,-,-,-
CCc1ccc(C2C(C#N)=C(N)SC(N)=C2C#N)cc1,-,-,-,40
CCN(CC)CCOC(=O)c1ccc(N/C=C(/C#N)c2nc(-c3ccc4c(c3)OCO4)cs2)cc1,-,-,-,-
COc1ccc2c(c1)O/C(=C\c1ccco1)C2=O,-,-,-,-
N#C/C(=C\C=C\c1ccccc1)c1nc(-c2ccc3c(c2)OCO3)cs1,-,-,-,34
Cn1c2c(c(=O)n(C)c1=O)C(C(F)(F)F)(C(F)(F)F)N=C(CCC1CCCCC1)N2,-,-,-,45
CCCCn1c(N)c(N(CCOC)C(=O)CSc2nnc(-c3ccco3)n2CC)c(=O)[nH]c1=O,-,-,-,-
Nc1ccc(C(=O)Nc2ccc3c(O)cc(S(=O)(=O)O)cc3c2)cc1,-,-,116,-
COc1ccccc1OCC(O)CO (stereo unspecified),-,-,-,-
Cc1cc(O)c(CN(C)C)c2c1C(=O)/C(=C/c1ccco1)O2,-,-,-,36
N#CC1=C(N)SC(N)=C(C#N)C1c1cccc(Oc2ccccc2)c1,-,-,-,37
COc1ccccc1CNC(=O)CCNS(=O)(=O)/C=C/c1ccc(C)cc1,-,-,-,-
Cc1ccc(S(=O)(=O)N2CCCC2CNC(=O)C(=O)Nc2ccc(F)cc2)cc1 (stereo unspecified),-,-,-,-
CCn1c(=O)c(C(=O)CN2c3ccccc3CC2C)c(N)n(Cc2ccccc2)c1=O (stereo unspecified),-,-,-,-
O=S(=O)(c1ccc2nnn(O)c2c1)N1CCOCC1,-,-,-,-
SMILES,Cardiac RTF inh,Keap1 Nrf2 FP,C-LANA FP,RTF Ca sens act
CCOc1ncccc1C(=O)NCc1ccc(OC)c(OC)c1,-,-,-,-
CCN(CC)c1ccc(/C=C(/C#N)c2nc3ccccc3[nH]2)c(OC(C)C)c1,-,-,-,148
C=CCN1C(=O)/C(=C/C=C2/N(CC)c3ccc(S(=O)(=O)N(C)C)cc3N2CC)SC1=S,-,-,-,429
O=c1c(O)c(-c2cccs2)oc2ccc(Cl)cc12,-,-,-,36
O=C(CNC(=O)c1ccccc1F)N/N=C/c1ccc2c(c1)OCO2,-,-,-,-
COc1ccc(N)c2c1C(=O)c1ccccc1C2=O,-,-,-,-
COc1cc(C2C=C(c3cccs3)Nc3ncnn32)cc(OC)c1OC (stereo unspecified),-,88,121,386
N#CC(C#N)=C1C=C2C=C(N3CCOCC3)CCC2CC1 (stereo unspecified),-,-,-,+
N#C/C(=C\c1ccc(-c2ccc(C(=O)O)cc2)o1)c1nc2ccccc2[nH]1,-,-,-,54
O=C1/C(=C/c2cccc(F)c2)Oc2cc(O)ccc21,-,-,-,49
CC(C)(C)c1ccccc1NC(=O)c1ccc(-n2cncn2)c([N+](=O)[O-])c1,-,-,-,-
CSCCC(NC(=O)c1ccco1)C(=O)N1CC=C(c2ccccc2)CC1 (stereo unspecified),-,-,-,-
CCc1ccc(OCC(=O)c2c(O)c3ccccc3oc2=O)cc1,-,-,-,-
CC1(C)CC(NCCN2CCN(C3=CC(=C(C#N)C#N)CC(C)(C)C3)CC2)=CC(=C(C#N)C#N)C1,-,-,-,-
O=C(CN1C(=O)NC2(CCc3ccccc32)C1=O)NCC(=O)Nc1ccc(F)cc1 (stereo unspecified),-,-,-,-
